# Reference: the supplement of paper PMC4723716
# ± gives the uncertainty stated by the source. In all, about 9,900 compounds were measured (“viability index relative to DMSO control”: median about 1, lowest 2% from about 0.85 on). The sample as a whole holds a higher share of the lowest values than the screen did.
# System: Plasmodium falciparum NF54 stage V gametocytes
# Assay: viability index relative to DMSO control (fraction); higher = less gametocyte killing
# Settings: 2.5 µM, incubation time: 72 h
# Outline: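 Stage V gametocytes of P. falciparum NF54 were held in serum-free screening medium at 0.75% gametocytemia and 1.25% hematocrit, 10 µl per well of a 1,536-well plate, and exposed to compound at 2.5 µM for 72 hr at 37°C under low oxygen. A 3 µl mix of 2.5 µM MitoTracker Red CMXRos with 0.13% saponin was then added for one to two hours, after which one field per well was imaged and red particles of 20–70 µm2 were counted. The viability index equals this count divided by the plate mean from wells given solvent alone.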
# [1] = library set: Broad Institute DOS
# [2] = library set: Broad Institute Blood Stage
Compound,viability index [1],viability index [2]
CC(C)CC#Cc1ccc([C@H]2[C@@H](CO)N3CCCCN(C(=O)Nc4ccccc4)C[C@H]23)cc1,0.782 ± 0.084,
O=C(C[C@@H]1CC[C@@H](NS(=O)(=O)c2ccc(F)cc2)[C@H](CO)O1)N1CCN(c2ccccc2)CC1,1.05 ± 0.087,
CCCC(=O)N1CC[C@@]2(CC1)CN(Cc1ccc(Cl)cc1)[C@H](CO)c1[nH]c3cc(OC)ccc3c21,0.873 ± 0.16,
COc1ccccc1-c1ccc2n(c1=O)C[C@@H]1[C@@H](CO)[C@H](C(=O)N3CCOCC3)[C@H]2N1CC1CC1,1.04 ± 0.016,
C[C@H](CO)N1C[C@H](C)[C@@H](CN(C)S(=O)(=O)c2cn(C)cn2)Oc2cc(C#Cc3cccc(F)c3)ccc2S1(=O)=O,1.05 ± 0.09,
C[C@@H](NC(=O)[C@@H]1[C@@H](CO)[C@@H]2Cn3c(ccc(-c4ccccc4)c3=O)[C@@H]2N1C)c1ccccc1,1.05 ± 0.015,
CCCNC(=O)N1C[C@@H](O)COC[C@H]2O[C@@H](CC(=O)OC)CC[C@@H]21,1.14 ± 0.053,
C[C@H]1CN([C@@H](C)CO)C(=O)c2cccc(NS(C)(=O)=O)c2O[C@@H]1CN(C)Cc1ccc(-c2ccccc2)cc1,1 ± 0.078,
C[C@H]1CN([C@@H](C)CO)C(=O)c2c(c3ccccc3n2C)-c2ccccc2CO[C@H]1CN(C)C,1.04 ± 0.052,
C[C@@H]1CN([C@@H](C)CO)C(=O)c2cccc(NC(=O)Nc3ccccc3)c2O[C@@H]1CN(C)C(=O)Nc1ccccc1,,0.703 ± 0.052
CCCC#Cc1cnc2c(c1)C(=O)N([C@H](C)CO)C[C@H](C)[C@H](CN(C)C(=O)Nc1cc(F)ccc1F)O2,1.02 ± 0.081,
CC(C)CC#Cc1ccc([C@H]2[C@H](CO)N3CCCCN(C(=O)Nc4ccccc4)C[C@@H]23)cc1,0.935 ± 0.034,
C[C@H](CO)N1C[C@H](C)[C@@H](CN(C)C(=O)Nc2cccc(Cl)c2Cl)OCc2ccccc2-c2ccccc2C1=O,0.845 ± 0.043,
COc1ccc(-c2ccc3c(c2)[C@H]2[C@H](CCN2C(=O)c2cccc(F)c2)[C@@H](CO)N3)cc1,0.942 ± 0.075,
COc1ccc(-c2ccccc2[C@@H]2[C@@H](CO)N(C(=O)C3CCC3)[C@H]2C#N)cc1,1.17 ± 0.15,
COCc1cn([C@@H]2C[C@@H]3O[C@H](CO)CC[C@@H]3O[C@@H]2CCc2ccc(-c3ccc(OC)cc3)cc2)nn1,,0.791 ± 0.041
O=S(=O)(c1ccc(F)cc1)N1C[C@@H]2N[C@H](C1)[C@H]2c1ccc(/C=C/c2ccccc2)cc1,1.04 ± 0.055,
O=C(c1ccc(F)cc1)N1C[C@@H]2N[C@H](C1)[C@H]2c1ccc(-c2cccnc2)cc1,1.08 ± 0.12,
CN1C[C@H]2[C@@H](c3ccccc31)[C@H](CO)N2Cc1ccccc1Cl,1.03 ± 0.064,
C[C@@H]1CCCCO[C@H](CN(C)Cc2ccc(Cl)c(Cl)c2)[C@@H](C)CN([C@H](C)CO)C(=O)c2cc(NC(=O)c3ccncc3)ccc2O1,1.05 ± 0.047,
O=S(=O)(c1ccccc1)N1CCCCN2[C@H](C1)[C@H](c1ccc(C#CC3CCCC3)cc1)[C@@H]2CO,1.03 ± 0.031,
O=C(NC[C@@H]1[C@H](c2ccccc2)[C@H](CO)N1Cc1ccccn1)C1CCCC1,0.684 ± 0.14,
C[C@H]1CN([C@@H](C)CO)C(=O)c2cc(NC(=O)Nc3cccc4ccccc34)ccc2O[C@@H]1CN(C)S(=O)(=O)c1cccs1,1.06 ± 0.026,
C[C@H](CO)N1C[C@H](C)[C@@H](CN(C)Cc2ccc(Oc3ccccc3)cc2)OCc2ccccc2-c2ccccc2C1=O,0.801 ± 0.016,

Compound,viability index [1],viability index [2]
COc1cccc(C#Cc2ccc([C@H]3[C@@H](CO)N(C(=O)c4ccccn4)[C@H]3C#N)cc2)c1,0.8087 ± 0.0043,
CN1c2ccc(-c3ccc(F)cc3)cc2[C@@H]2[C@@H](CCN2C(=O)Cc2cccnc2)[C@@H]1CO,1.09 ± 0.061,
CNC[C@@H]1OCCCC[C@@H](C)Oc2ccc(NC(=O)Nc3ccc(OC)cc3)cc2C(=O)N([C@H](C)CO)C[C@H]1C,1.05 ± 0.011,
C[C@H](CO)N1C[C@H](C)[C@H](CN(C)C(=O)Nc2ccc(C(F)(F)F)cc2)Oc2ccc(NS(=O)(=O)c3ccc(Cl)cc3)cc2CC1=O,1.009 ± 0.0083,
COc1ccc(S(=O)(=O)N(C)C[C@H]2Oc3c(NC(=O)Nc4cccc5ccccc45)cccc3C(=O)N([C@@H](C)CO)C[C@H]2C)cc1,,0.767 ± 0.035
N#C[C@@H]1[C@H](c2ccccc2-c2cccc(F)c2)[C@H](CO)N1C(=O)CN1CCOCC1,1.15 ± 0.068,
C[C@H](CO)N1C[C@H](C)[C@@H](CN(C)C(=O)c2ccccc2)Oc2ncc(C#Cc3ccccc3)cc2C1=O,0.963 ± 0.029,
COc1ccc(NC(=O)Nc2cccc3c2O[C@@H](CN(C)Cc2ccc(C(=O)O)cc2)[C@H](C)CN([C@@H](C)CO)C3=O)cc1,0.978 ± 0.065,
COCC(=O)N1[C@H](CO)[C@@H](c2ccccc2)C12CN(Cc1cc(F)ccc1F)C2,1.07 ± 0.023,
CN(C)C(=O)[C@@H]1[C@@H](CO)[C@@H]2Cn3c(ccc(C4=CCCC4)c3=O)[C@H]1N2S(=O)(=O)c1cn(C)cn1,0.984 ± 0.045,
CCCNC(=O)Nc1ccc2c(c1)OC[C@H](C)N(Cc1cncnc1)C[C@@H](C)[C@H](OC)CN(C)C2=O,0.989 ± 0.014,
COC(=O)c1ccc(CN2CC(=O)N3[C@H](CO)[C@@H](c4ccc(-c5cccnc5)cc4)[C@H]3C2)cc1,0.986 ± 0.01,
Cc1ccccc1-c1ccc2c(c1)O[C@@H](CN(C)C(=O)Nc1ccc(C(F)(F)F)cc1)[C@H](C)CN([C@@H](C)CO)S2(=O)=O,1.09 ± 0.078,
O=C(Nc1cccc(F)c1)N1CCCCN2[C@H](CO)[C@@H](c3ccc(C#Cc4cccnc4)cc3)[C@H]2C1,0.8437 ± 0.0061,
Cc1noc(C)c1S(=O)(=O)Nc1ccc2c(c1)C(=O)N([C@@H](C)CO)C[C@H](C)[C@@H](CN(C)C(=O)Nc1cccc3ccccc13)OCCCC[C@H](C)O2,0.984 ± 0.043,
Cc1ccc(S(=O)(=O)Nc2cccc3c2O[C@H](CN(C)C(=O)Nc2ccc(C(F)(F)F)cc2)[C@H](C)CN([C@H](C)CO)C3=O)cc1,1.07 ± 0.04,
O=C(c1ccccn1)N1C[C@H]2[C@@H](c3ccccc31)[C@@H](CO)N2C(=O)Nc1ccccc1Cl,1.05 ± 0.026,
COc1ccc2c3c([C@H](CO)NC[C@]33CN(Cc4ccc(F)cc4)C3)n(C)c2c1,0.841 ± 0.014,
COc1ccc(NC(=O)N(C)C[C@@H]2Oc3c(NC(=O)CCCCCC(=O)Nc4ccccc4N)cccc3C(=O)N([C@@H](C)CO)C[C@@H]2C)cc1,0.943 ± 0.058,
CC(C)C#Cc1ccc([C@@H]2[C@H]3CN(C(=O)Cc4ccccc4)CC(=O)N3[C@H]2CO)cc1,0.864 ± 0.047,
C[C@@H]1CCCCO[C@@H](CN(C)C(=O)C2CCCCC2)[C@@H](C)CN([C@@H](C)CO)C(=O)c2cc(NS(=O)(=O)c3ccccc3)ccc2O1,1.08 ± 0.023,
Cc1noc(C)c1NC(=O)N1C[C@@H](O)COC[C@@H]2O[C@H](CC(=O)N3CCc4ccccc4C3)CC[C@H]21,1.08 ± 0.11,
N#C[C@@H]1[C@H](c2ccc(-c3cccc(F)c3)cc2)[C@H](CO)N1C(=O)NC1CCCC1,0.743 ± 0.059,
CO[C@@H]1CN(C)C(=O)c2cc(NS(=O)(=O)CC(F)(F)F)ccc2OC[C@H](C)NC[C@@H]1C,1.05 ± 0.059,

Compound,viability index [1],viability index [2]
C[C@@H]1CN([C@H](C)CO)C(=O)c2cc(NC(=O)C3CCCCC3)ccc2O[C@@H](C)CCCCO[C@H]1CN(C)C(=O)CCC(F)(F)F,1.05 ± 0.096,
COc1ccc(NC(=O)N(C)C[C@@H]2Oc3c(NC(=O)CCCCCC(=O)Nc4ccccc4N)cccc3C(=O)N([C@@H](C)CO)C[C@H]2C)cc1,1.07 ± 0.091,
C[C@H](CO)N1C[C@H](C)[C@@H](CN(C)C(=O)Nc2ccc(-c3ccccc3)cc2)OCc2ccccc2-c2ccccc2C1=O,1.019 ± 0.0076,
COc1ccccc1C#Cc1ccc([C@H]2[C@@H](C#N)N(C(=O)C3CCCC3)[C@H]2CO)cc1,,0.583 ± 0.18
COc1ccc2c3c([nH]c2c1)[C@H](CO)N(C[C@]31CCN(Cc2ccncc2)CC1)C(=O)CC1CC1,0.934 ± 0.098,
C[C@H]1CN([C@@H](C)CO)C(=O)c2c(c3ccccc3n2C)-c2ccccc2CO[C@H]1CN(C)S(=O)(=O)c1ccc(Cl)cc1,,0.738 ± 0.023
O=C(C[C@H]1CC[C@H]2[C@@H](COC[C@@H](O)CN2Cc2nccs2)O1)NCc1ccccc1Cl,1.1 ± 0.03,
COc1ccc2c3c([nH]c2c1)[C@H](CO)N(C[C@]31CN(C1)C(=O)Cc1cccnc1)S(C)(=O)=O,1.08 ± 0.04,
COCC(=O)N1[C@@H]2CN(C)c3ccccc3[C@@H]2[C@@H]1CO,1.05 ± 0.034,
OC[C@H]1[C@@H](c2ccc(C3=CCCC3)cc2)[C@@H]2CN(Cc3ccncc3)CCCCN12,0.845 ± 0.14,
CN1C(=O)c2cc(NC(=O)Nc3ccc(Cl)cc3)ccc2OC[C@@H]2O[C@H](CC(=O)NCCN3CCCCC3)CC[C@H]21,0.955 ± 0.11,
CC(C)NC(=O)Nc1cccc2c1O[C@@H](CN(C)C(=O)Nc1ccccc1)[C@H](C)CN([C@H](C)CO)C2=O,1.05 ± 0.17,
Cc1noc(C)c1S(=O)(=O)Nc1ccc2c(c1)CC(=O)N([C@H](C)CO)C[C@H](C)[C@H](CN(C)Cc1ccc(Oc3ccccc3)cc1)O2,0.981 ± 0.01,
COc1ccc2c3c([C@H](CO)N(Cc4nccs4)C[C@]33CCN(CC3)C(=O)CN(C)C)n(C)c2c1,0.955 ± 0.12,
CC(C)CC#Cc1ccc([C@H]2[C@H]3CN(C(=O)Nc4ccccc4)CCCCN3[C@H]2CO)cc1,0.99 ± 0.061,
COc1ccc2c3c([nH]c2c1)[C@@H](CO)N(C[C@]31CN(C1)C(=O)Cc1cccnc1)S(C)(=O)=O,1.06 ± 0.048,
CC(C)NC(=O)Nc1ccc2c(c1)C(=O)N(C)[C@@H]1CC[C@H](CC(=O)NCc3ccc(F)cc3)O[C@@H]1CO2,1.11 ± 0.047,
COc1ccc(NC(=O)N2C[C@@]3(C2)CN([C@@H](CO)c2[nH]c4cc(OC)ccc4c32)C(C)=O)cc1,1.01 ± 0.1,
CN(C)C(=O)c1cccc(-c2ccc3c(c2)[C@@H]2[C@@H](CCN2Cc2nccs2)[C@@H](CO)N3)c1,0.785 ± 0.07,
C[C@@H]1CCCn2cc(nn2)COCCNC1=O,0.994 ± 0.094,
COc1cccc(S(=O)(=O)N(C)C[C@H]2OCc3ccccc3-c3c(n(C)c4ccccc34)C(=O)N([C@H](C)CO)C[C@H]2C)c1,0.952 ± 0.034,
O=S(=O)(c1ccc(-c2ccccc2)cc1)N1C[C@@H]2N[C@H](C1)[C@@H]2c1ccc(-c2ccncc2)cc1,1.072 ± 0.0057,
CCS(=O)(=O)N1CC[C@@]2(CC1)CN([C@@H](CO)c1[nH]c3cc(OC)ccc3c21)S(=O)(=O)c1ccc(C)cc1,0.934 ± 0.052,
